Test results reported in the supplement of paper PMC10849652.
Targets with a hit are over-represented here; the source holds about 7,900 in all. About 0.6% of all pairs of compound and target were hits. A number with no mark means an inactive call.

How the values were obtained:
Test in all cases: log2 fold change, soluble protein after heating vs DMSO (PISA); higher = thermal stabilisation; K562 cells, 10 uM, 30 min; active = over 0.2 and 3.5 SD of the protein, either way, in both replicates (recomputed)
IRAK-1-4 Inhibitor I = compound: C1COCCN1CCN2C3=CC=CC=C3N=C2NC(=O)C4=CC(=CC=C4)[N+](=O)[O-] [IRAK-1-4 Inhibitor I]
In short: (§1)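 K562 cells at 2×10^6 cells/mL were treated with 10 μM compound for 30 min. Aliquots were heated for 3 min across 48°C-58°C, pooled, and extracted in PBS with 0.5% NP-40 at 4°C; soluble protein was the supernatant after 21,000xg for 90 min. Soluble protein was quantified by TMTpro 16plex LC-MS/MS with channel sums equalised, and reported as log2 fold change in thermal stability against DMSO controls, with values from duplicates.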

ibrutinib = compound: C=CC(=O)N1CCC[C@@H](n2nc(-c3ccc(Oc4ccccc4)cc3)c3c(N)ncnc32)C1 [ibrutinib]
In short: as §1

[1] = compound: CC(=O)c1cnc2ccc(-c3cc(Cl)c(O)c(Cl)c3)nc2c1N[C@H]1CC[C@H](CN(C)C)CC1
In short: as §1

ralimetinib = compound: CC(C)(C)Cn1c(N)nc2ccc(-c3[nH]c(C(C)(C)C)nc3-c3ccc(F)cc3)nc21 [ralimetinib]
In short: as §1

[2] = compound: CC(C)(O)CC(=O)NCCn1ccc2ncnc(Nc3ccc(Oc4cccc(C(F)(F)F)c4)c(Cl)c3)c21
In short: as §1

[3] = compound: CC(C)C1=C2N=C(C=C(N2N=C1)NCC3=CC=CC=C3)NCCCCCCN
In short: as §1

[4] = compound: CC(C)C[C@@H](C=O)NC(=O)[C@H](CC(C)C)NC(=O)[C@H](CC(C)C)NC(=O)OCc1ccccc1
In short: as §1

pinometostat = compound: CC(C)N(C[C@H]1O[C@@H](n2cnc3c(N)ncnc32)[C@H](O)[C@@H]1O)[C@H]1C[C@@H](CCc2nc3cc(C(C)(C)C)ccc3[nH]2)C1 [pinometostat]
In short: as §1

[5] = compound: CC1=C(C(CC(=O)N1)C2=CC=C(C=C2)C(F)(F)F)C(=O)NC3=C(C=C4C(=C3)C=NN4)F
In short: as §1

[6] = compound: CC1=C(C2=C(C=C1)C(=O)C3=CC=CC=C3N2CCCN)C
In short: as §1

[7] = compound: CC1=C(C=C(C=C1)NC(=O)C2=CC(=CC=C2)C(C)(C)C#N)NC3=CC4=C(C=C3)N=CN(C4=O)C
In short: as §1

[8] = compound: CC1=C(C=C(C=C1)NC(=O)C2=CC(=CC=C2)N(C)C)NC(=O)C3=CC=C(C=C3)O
In short: as §1

[9] = compound: CC1=CC=C(C=C1)SC2=C3C=C(SC3=CN=C2)C(=O)N
In short: as §1

[10] = compound: CC1=NC(=CC=C1)C2=C(N=C(N2)C(C)(C)C)C3=CC4=NC=CN=C4C=C3
In short: as §1

Nexturastat A = compound: CCCCN(Cc1ccc(C(=O)NO)cc1)C(=O)Nc1ccccc1 [Nexturastat A]
In short: as §1

vemurafenib = compound: CCCS(=O)(=O)Nc1ccc(F)c(C(=O)c2c[nH]c3ncc(-c4ccc(Cl)cc4)cc23)c1F [vemurafenib]
In short: as §1

[11] = compound: CCCS(=O)(=O)Nc1ccc(F)c(C(=O)c2c[nH]c3ncc(Cl)cc23)c1F
In short: as §1

[12] = compound: CCCc1cc(C)[nH]c(=O)c1CNC(=O)c1cc(-c2ccnc(N3CCN(C)CC3)c2)cc2c1cnn2C(C)C
In short: as §1

givinostat = compound: CCN(CC)Cc1ccc2cc(COC(=O)Nc3ccc(C(=O)NO)cc3)ccc2c1 [givinostat]
In short: as §1

barasertib = compound: CCN(CCCOc1ccc2c(Nc3cc(CC(=O)Nc4cccc(F)c4)[nH]n3)ncnc2c1)CCOP(=O)(O)O [barasertib]
In short: as §1

Chain of UniProt P40763 (P40763 whole entry, looked up): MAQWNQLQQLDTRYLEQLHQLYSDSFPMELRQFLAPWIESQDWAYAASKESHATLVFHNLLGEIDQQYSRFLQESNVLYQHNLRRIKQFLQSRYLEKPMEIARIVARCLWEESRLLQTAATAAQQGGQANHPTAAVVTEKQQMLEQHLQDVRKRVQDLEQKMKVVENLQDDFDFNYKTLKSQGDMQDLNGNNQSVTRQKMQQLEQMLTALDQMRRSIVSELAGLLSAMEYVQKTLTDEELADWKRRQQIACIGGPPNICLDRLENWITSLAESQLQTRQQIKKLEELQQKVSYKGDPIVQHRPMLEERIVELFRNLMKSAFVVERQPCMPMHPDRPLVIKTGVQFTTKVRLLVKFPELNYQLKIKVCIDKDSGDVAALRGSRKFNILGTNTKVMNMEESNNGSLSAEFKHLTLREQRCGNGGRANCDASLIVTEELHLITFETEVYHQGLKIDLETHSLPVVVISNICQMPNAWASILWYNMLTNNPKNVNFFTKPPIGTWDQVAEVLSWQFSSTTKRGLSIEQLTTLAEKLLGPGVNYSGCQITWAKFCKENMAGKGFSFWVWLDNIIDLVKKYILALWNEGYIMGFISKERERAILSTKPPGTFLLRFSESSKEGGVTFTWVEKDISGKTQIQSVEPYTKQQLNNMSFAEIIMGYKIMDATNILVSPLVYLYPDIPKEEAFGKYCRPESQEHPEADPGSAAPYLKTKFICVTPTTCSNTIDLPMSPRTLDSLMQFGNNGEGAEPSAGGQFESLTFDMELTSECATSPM
Chain of UniProt P04920 (P04920 whole entry, looked up): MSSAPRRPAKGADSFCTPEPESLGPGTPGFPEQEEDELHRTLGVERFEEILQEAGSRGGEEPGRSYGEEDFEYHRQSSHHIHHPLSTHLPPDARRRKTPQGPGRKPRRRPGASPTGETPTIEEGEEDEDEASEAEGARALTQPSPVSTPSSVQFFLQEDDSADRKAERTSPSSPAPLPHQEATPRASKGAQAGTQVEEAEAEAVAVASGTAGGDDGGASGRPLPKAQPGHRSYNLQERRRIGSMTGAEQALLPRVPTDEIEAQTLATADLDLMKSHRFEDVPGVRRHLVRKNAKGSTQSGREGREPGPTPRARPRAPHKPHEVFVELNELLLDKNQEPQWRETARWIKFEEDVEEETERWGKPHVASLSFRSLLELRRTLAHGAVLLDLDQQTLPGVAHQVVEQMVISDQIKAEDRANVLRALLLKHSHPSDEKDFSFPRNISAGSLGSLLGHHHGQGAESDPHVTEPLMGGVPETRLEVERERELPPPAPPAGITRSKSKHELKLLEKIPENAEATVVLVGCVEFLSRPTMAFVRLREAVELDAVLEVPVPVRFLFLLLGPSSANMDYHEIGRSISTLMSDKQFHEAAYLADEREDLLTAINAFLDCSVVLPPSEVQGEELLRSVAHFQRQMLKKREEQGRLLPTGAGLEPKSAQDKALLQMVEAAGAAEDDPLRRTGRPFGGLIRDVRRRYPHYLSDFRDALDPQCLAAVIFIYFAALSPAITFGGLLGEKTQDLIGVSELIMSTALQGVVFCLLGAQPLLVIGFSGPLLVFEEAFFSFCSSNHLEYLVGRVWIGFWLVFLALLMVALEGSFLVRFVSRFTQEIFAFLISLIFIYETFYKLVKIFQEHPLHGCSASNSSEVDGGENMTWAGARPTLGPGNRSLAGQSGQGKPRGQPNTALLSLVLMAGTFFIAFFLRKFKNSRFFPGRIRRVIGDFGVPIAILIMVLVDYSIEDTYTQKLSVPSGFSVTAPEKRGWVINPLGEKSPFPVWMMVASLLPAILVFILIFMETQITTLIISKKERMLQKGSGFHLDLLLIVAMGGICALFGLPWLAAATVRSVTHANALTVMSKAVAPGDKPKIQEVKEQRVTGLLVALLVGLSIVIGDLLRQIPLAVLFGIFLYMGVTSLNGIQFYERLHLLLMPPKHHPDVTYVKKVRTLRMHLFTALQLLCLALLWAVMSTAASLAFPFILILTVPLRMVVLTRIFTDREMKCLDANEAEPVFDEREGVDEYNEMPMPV
Chain of UniProt O60264 (O60264 whole entry, looked up): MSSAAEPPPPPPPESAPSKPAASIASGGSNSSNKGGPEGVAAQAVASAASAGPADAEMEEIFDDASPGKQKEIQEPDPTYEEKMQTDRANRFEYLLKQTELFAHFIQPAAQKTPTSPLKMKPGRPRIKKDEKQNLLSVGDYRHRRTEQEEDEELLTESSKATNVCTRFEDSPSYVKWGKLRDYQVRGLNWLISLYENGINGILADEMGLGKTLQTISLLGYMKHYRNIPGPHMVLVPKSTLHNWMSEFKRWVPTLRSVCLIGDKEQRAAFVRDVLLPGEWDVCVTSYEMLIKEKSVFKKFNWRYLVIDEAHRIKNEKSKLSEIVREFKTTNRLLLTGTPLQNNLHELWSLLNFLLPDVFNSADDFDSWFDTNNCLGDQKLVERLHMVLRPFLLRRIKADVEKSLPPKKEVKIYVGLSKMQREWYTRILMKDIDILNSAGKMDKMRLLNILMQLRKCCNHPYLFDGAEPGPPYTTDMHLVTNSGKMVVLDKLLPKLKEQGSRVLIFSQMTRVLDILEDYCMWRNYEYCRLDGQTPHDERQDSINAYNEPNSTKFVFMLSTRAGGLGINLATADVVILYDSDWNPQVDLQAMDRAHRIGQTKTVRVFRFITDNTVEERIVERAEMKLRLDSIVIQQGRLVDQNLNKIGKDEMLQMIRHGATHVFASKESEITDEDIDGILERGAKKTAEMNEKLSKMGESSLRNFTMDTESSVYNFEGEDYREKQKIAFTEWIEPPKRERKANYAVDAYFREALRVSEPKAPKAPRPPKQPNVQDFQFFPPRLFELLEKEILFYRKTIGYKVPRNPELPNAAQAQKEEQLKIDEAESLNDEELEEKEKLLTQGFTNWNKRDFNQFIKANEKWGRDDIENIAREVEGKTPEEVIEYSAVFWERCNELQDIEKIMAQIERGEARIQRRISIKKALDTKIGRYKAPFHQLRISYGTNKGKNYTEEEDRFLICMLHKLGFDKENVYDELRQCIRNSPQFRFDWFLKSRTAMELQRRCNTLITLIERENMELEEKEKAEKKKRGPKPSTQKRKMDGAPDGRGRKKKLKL
Chain of UniProt O14975 (O14975 whole entry, looked up): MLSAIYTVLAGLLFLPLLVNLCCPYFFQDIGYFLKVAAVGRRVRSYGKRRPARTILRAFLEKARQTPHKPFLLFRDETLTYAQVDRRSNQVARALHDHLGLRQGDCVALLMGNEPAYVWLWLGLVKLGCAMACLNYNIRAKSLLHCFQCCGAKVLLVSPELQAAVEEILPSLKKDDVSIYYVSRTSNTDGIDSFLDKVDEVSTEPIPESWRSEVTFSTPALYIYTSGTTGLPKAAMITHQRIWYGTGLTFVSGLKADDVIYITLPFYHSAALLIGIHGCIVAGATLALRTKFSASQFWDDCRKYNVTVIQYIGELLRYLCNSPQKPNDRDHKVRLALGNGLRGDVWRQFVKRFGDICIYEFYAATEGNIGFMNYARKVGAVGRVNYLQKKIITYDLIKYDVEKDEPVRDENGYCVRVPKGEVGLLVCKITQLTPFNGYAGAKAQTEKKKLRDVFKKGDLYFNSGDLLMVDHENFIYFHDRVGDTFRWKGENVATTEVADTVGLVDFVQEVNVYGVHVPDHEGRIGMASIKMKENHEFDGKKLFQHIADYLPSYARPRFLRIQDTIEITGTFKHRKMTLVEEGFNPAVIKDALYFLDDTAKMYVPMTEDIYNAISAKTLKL
Chain of UniProt P50225 (P50225 whole entry, looked up): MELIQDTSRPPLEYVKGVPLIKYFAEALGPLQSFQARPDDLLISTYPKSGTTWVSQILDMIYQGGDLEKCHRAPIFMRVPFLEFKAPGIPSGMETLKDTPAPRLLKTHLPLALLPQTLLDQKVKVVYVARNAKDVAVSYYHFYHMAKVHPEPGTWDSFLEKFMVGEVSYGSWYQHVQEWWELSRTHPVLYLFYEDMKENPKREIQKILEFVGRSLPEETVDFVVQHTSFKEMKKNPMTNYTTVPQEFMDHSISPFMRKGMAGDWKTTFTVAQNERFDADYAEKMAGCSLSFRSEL
Chain of UniProt Q8IY18 (Q8IY18 whole entry, looked up): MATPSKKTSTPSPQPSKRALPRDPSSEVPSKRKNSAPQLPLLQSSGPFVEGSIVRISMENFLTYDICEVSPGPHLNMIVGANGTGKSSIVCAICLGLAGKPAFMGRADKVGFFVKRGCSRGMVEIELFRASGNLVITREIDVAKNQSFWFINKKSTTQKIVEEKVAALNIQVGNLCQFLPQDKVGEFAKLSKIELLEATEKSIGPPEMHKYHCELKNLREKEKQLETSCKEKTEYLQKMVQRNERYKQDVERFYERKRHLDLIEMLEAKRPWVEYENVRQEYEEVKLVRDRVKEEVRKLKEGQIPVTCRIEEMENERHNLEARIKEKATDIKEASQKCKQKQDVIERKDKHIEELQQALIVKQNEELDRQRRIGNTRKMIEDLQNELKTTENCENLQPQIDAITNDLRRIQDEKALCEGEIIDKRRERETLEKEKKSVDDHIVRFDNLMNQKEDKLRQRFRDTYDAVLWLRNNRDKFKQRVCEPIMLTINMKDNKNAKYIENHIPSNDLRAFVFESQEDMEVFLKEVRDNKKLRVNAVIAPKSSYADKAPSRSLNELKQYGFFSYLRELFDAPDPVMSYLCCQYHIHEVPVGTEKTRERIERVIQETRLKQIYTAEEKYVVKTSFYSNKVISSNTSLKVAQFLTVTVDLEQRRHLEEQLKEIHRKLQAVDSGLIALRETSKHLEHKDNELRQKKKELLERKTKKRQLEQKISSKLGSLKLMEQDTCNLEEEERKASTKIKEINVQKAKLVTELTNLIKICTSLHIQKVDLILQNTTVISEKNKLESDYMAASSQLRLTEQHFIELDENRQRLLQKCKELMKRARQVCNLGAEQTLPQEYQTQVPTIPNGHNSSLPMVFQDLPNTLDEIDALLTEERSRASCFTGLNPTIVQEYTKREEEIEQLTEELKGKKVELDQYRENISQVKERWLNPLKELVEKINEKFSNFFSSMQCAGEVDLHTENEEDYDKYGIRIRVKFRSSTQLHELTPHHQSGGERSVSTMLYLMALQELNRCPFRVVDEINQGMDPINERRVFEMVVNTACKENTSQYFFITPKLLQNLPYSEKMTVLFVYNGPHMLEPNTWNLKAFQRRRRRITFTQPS

Row | Target | log2 fold change (IRAK-1-4 Inhibitor I) | log2 fold change (ibrutinib) | log2 fold change [1] | log2 fold change (ralimetinib) | log2 fold change [2] | log2 fold change [3] | log2 fold change [4] | log2 fold change (pinometostat) | log2 fold change [5] | log2 fold change [6] | log2 fold change [7] | log2 fold change [8] | log2 fold change [9] | log2 fold change [10] | log2 fold change (Nexturastat A) | log2 fold change (vemurafenib) | log2 fold change [11] | log2 fold change [12] | log2 fold change (givinostat) | log2 fold change (barasertib)
1 | TCERG1 (UniProt O14776) | -0.062 | -0.073 | -0.065 | -0.035 | -0.172 | -0.086 | -0.041 | -0.039 | -0.016 | 0.062 | 0.061 | -0.147 | 0.08 | 0.077 | -0.144 | 0.118 | 0.135 | -0.006 | 0.146 | 0.107
2 | SMARCA5 (UniProt O60264) | -0.108 | -0.135 | 0.103 | 0.033 | -0.113 | -0.025 | 0.084 | 0.068 | -0.135 | -0.97 (active) | 0.042 | -0.041 | 0.038 | 0.014 | 0.107 | 0.085 | 0.129 | 0.032 | 0.149 | 0.109
3 | SRSF3 (UniProt P84103) | -0.207 | 0.11 | -0.035 | 0.112 | 0.19 | 0.083 | 0.152 | 0.064 | 0.125 | -0.134 | -0.019 | 0.047 | -0.208 | -0.103 | 0.124 | -0.064 | -0.173 | 0.047 | -0.029 | -0.093
4 | SNX5 (UniProt Q9Y5X3) | 0.042 | 0.019 | -0.167 | -0.038 | -0.304 (active) | -0.224 | 0.005 | 0.027 | 0.018 | -0.026 | 0.001 | 0.015 | 0.009 | 0.039 | -0.074 | 0.009 | 0.035 | -0.031 | 0.013 | 0.04
5 | SRSF4 (UniProt Q08170) | -0.306 | 0.069 | -0.261 | 0.125 | 0.088 | -0.174 | 0.019 | 0.126 | -0.009 | -0.379 | 0.042 | -0.001 | -0.067 | -0.032 | 0.074 | -0.027 | 0.017 | 0.224 | 0.052 | -0.064
6 | SLC4A2 (UniProt P04920) | 0.022 | -0.024 | -0.015 | 0.003 | -0.07 | -0.165 | 0.143 | 0.054 | 0.042 | 0.01 | 0.04 | 0.008 | 0.039 | -0.017 | 0.046 | 0.002 | 0.035 | -0.043 | 0.037 | 0.045
7 | SLC7A6OS (UniProt Q96CW6) | 0.018 | -0.027 | 0.046 | 0.134 | -0.032 | 0.045 | -0.019 | 0.273 (active) | 0.014 | -0.199 | -0.065 | -0.033 | -0.042 | -0.075 | -0.031 | -0.015 | 0.013 | -0.025 | 0.017 | 0.01
8 | STX17 (UniProt P56962) | -0.062 | 0.002 | 0.031 | 0.037 | -0.063 | -0.235 | 0.028 | 0.006 | 0.062 | 0.138 | -0.036 | -0.064 | -0.023 | 0.039 | 0.126 | 0.12 | 0.12 | -0.07 | 0.152 | 0.011
9 | SLC27A2 (UniProt O14975) | -0.039 | 0.144 | -0.125 | 0.013 | 0.366 (active) | 0.015 | 0.055 | 0.01 | -0.045 | 0.03 | 0.099 | -0.042 | -0.032 | -0.032 | -0.013 | 0.029 | 0.073 | 0.008 | -0.004 | 0
10 | STEAP3 isoform 2 (UniProt Q658P3) | -0.002 | -0.005 | -0.067 | 0.013 | -0.087 | -0.011 | 0.032 | 0.043 | 0.019 | 0.044 | -0.009 | 0.015 | 0.008 | -0.003 | -0.05 | -0.027 | 0.007 | -0.025 | 0.005 | -0.004
11 | STXBP5 (UniProt Q5T5C0) | -0.025 | -0.037 | -0.073 | 0.029 | -0.038 | -0.107 | -0.049 | 0.025 | 0.018 | 0.048 | -0.021 | -0.041 | -0.007 | -0.006 | -0.002 | -0.038 | 0.013 | -0.006 | 0.022 | -0.004
12 | SMC5 (UniProt Q8IY18) | 0.041 | 0.062 | -0.045 | 0.046 | 0.029 | 0.161 | 0.036 | 0.008 | -0.031 | -0.332 (active) | -0.038 | -0.067 | -0.017 | -0.032 | -0.014 | 0.043 | -0.033 | -0.02 | -0.033 | -0.048
13 | STAT3 (UniProt P40763) | -0.038 | -0.044 | 0.009 | -0.001 | -0.08 | -0.261 (active) | 0.024 | 0 | -0.05 | -0.057 | 0.012 | 0.001 | -0.009 | -0.008 | 0.005 | 0.101 | 0.102 | 0.017 | 0.089 | 0.064
14 | SRI (UniProt P30626) | -0.017 | -0.032 | -0.014 | -0.039 | -0.108 | 0.026 | -0.048 | -0.036 | 0.069 | 0.201 | 0.035 | -0.092 | 0.094 | 0.037 | -0.073 | 0.092 | 0.045 | -0.055 | -0.03 | 0.107
15 | SULT1A1 (UniProt P50225) | -0.077 | 0.044 | -0.099 | -0.029 | -0.104 | -0.104 | -0.056 | 0.001 | 0.014 | 0.048 | 0.015 | 0.162 | -0.022 | 0.025 | -0.023 | 0.135 | 0.037 | 0.092 | 0.044 | 0.068
16 | SYMPK (UniProt Q92797) | -0.029 | -0.087 | -0.057 | 0.099 | -0.296 | -0.026 | -0.061 | -0.115 | 0.078 | -0.033 | 0.042 | -0.004 | 0.05 | 0.005 | -0.103 | 0.119 | 0.212 | 0.051 | 0.145 | 0.042
